Tau fil binding: binders of human tau filaments | P10636 | recombinant tau filaments, thioflavin S fluorescence, 15 h; filaments grown with octadecylsulfate alongside compound | Potency, µM (series often up to 57.1 µM) | actives 2% (n = 71,000) | AID 596;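 further: actives lower thioflavin S fluorescence by blocking filaments or displacing dye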
Target sequence (P10636 whole entry, looked up): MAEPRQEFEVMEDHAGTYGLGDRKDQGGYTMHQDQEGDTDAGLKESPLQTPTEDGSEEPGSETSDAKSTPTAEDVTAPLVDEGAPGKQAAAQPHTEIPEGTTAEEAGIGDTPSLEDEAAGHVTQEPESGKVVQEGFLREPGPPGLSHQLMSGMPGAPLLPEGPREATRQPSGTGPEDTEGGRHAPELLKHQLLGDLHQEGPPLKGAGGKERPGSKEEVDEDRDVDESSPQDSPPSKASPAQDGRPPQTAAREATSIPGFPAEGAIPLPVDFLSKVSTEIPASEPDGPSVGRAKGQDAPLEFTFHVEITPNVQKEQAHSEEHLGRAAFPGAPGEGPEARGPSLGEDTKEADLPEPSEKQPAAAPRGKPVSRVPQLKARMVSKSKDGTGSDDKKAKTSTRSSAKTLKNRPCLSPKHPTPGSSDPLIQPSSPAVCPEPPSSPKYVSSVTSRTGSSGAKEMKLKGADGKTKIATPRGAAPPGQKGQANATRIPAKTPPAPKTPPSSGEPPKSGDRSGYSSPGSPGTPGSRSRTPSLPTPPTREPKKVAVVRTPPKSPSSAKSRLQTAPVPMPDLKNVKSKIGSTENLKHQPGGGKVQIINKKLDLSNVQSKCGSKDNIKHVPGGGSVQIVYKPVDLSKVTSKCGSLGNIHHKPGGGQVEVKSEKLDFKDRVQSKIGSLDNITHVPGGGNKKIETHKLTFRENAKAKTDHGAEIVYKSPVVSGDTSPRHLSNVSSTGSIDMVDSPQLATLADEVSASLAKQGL
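His-tagged recombinant human tau (exons 2, 3 and 10 included), 1 uM, was induced to fibrillize by 30 uM sodium octadecylsulfate with compound present. After 15 h at 37 C, thioflavine S fluorescence (ex 450, em 510 nm) was read.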
ERK AVP inh: vasopressin-driven ERK pathway inhibition; actives 0.99% (n = 72,000); HEK293-V1b, vasopressin-stimulated pERK AlphaScreen; Potency, µM (series often up to 57.5 µM), actives largely listed as inhibitors; AID 995; further: nearly all actives have a fitted effect of over 55% in size
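V1b-HEK293 cells; cpd 30 min 37C; 25 nM vasopressin 5 min; lyse 10 min; AlphaScreen beads 5 hr RT. Normalized to DMSO basal and 25 nM vasopressin; AC50 by Hill fit.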
CRE-bla Fsk: alters forskolin-stimulated CRE reporter signaling in CHO cells; Potency, µM (top dose mostly 38.2 µM), hits mostly activators; AID 662; CHO CRE-bla reporter (cAMP response element driving beta-lactamase), forskolin EC10, beta-lactamase ratio; actives 2.5% (n = 71,000); active means well fitted activation curve with a large enough effect in the signal ratio, with a control signal flat, not every such curve was filed as active; inconclusive means small, poorly fitted or top-dose-only effect, or effect the other way, or a change in a side signal; the % refers to the signal ratio
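Modulation of forskolin-driven signalling is measured in CHO cells carrying a CRE-controlled beta-lactamase reporter. Cells are stimulated with EC10 NKH 477 in the presence of titrated compound for 3 h at 37 °C, then loaded with CCF4 for 2 h at room temperature.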
HEK293 cAMP ctrl: counter-screen for TSHR agonists: cAMP increase in parental HEK293. parental HEK293 CNG cAMP sensor, membrane potential fluorescence. Potency, µM (titrated, usually from 57.1 µM), hits mostly activators. actives 2.5% (n = 73,000). AID 938; further: nearly all actives have a fitted effect of over 55% in size
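Parental HEK 293 cells stably expressing a modified CNG channel (no TSHR) report cAMP rise as membrane depolarization. Membrane potential dye with 100 uM RO 20-1724 was loaded for 60 min at room temperature, then compound added for 30 min; fluorescence read at 590 nm.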
TSHR ag: TSH receptor (human) agonism | P16473 | HEK293-CNG-TSHR cells (CNG channel as cAMP sensor), membrane potential dye, cAMP | Potency, µM (titrated, usually from 57.1 µM), hits mostly activators | actives 0.48% (n = 73,000); active means well fitted activation curve with a large enough effect in the main read-out, with a control signal flat, not every such curve was filed as active; inconclusive means small, poorly fitted or top-dose-only effect, or a change in a side signal; inactive means no such curve, though single readings can be large or run the other way; reference of the percent scale not stated here;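 further: the control signal comes from parental cells without the receptor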
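cAMP rise detected as CNG-channel membrane depolarization by fluorescent dye (emission 590 nm), 30 min after compound, following 60 min dye loading containing 100 uM RO 20-1724 at room temperature. Cells: TSHR/CNG HEK 293, with parental CNG HEK 293 as control.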
Large screens that a line does not name were inactive. Only some compounds are listed: those with a hit (about 7.4% of all), similar ones and a draw of the others. Unless noted, the call rests on the fitted dose curve; in most records, active means well fitted curve in the direction sought with a large enough effect; inconclusive means small, poorly fitted or top-dose-only effect, or another doubt; inactive means no such curve, though single readings can be large; an effect the other way counts as inactive or inconclusive.

CCCCn1c(=N)n(CC(O)COc2ccccc2)c2ccccc21 (configuration not stated)	HEK293 cAMP ctrl 1.3µM, TSHR ag inconclusive
COC(=O)CSc1nnc(-c2ccccc2O)n1-c1ccc(C)cc1	HEK293 cAMP ctrl inconclusive, TSHR ag inconclusive
CSc1nc(C)cc(Nc2ccc(O)c(CN3CCCCC3)c2)n1	none
Cc1ccc(-c2cn3cccnc3n2)cc1NC(=O)c1ccc(Br)o1	CRE-bla Fsk inconclusive
COC(=O)[C@@H]1C[C@@]2(O)[C@H](O)[C@H](O)[C@H](O)C[C@H]2N1Cc1ccc(N2CCN(C)CC2)cc1	none (no result: Tau fil binding, CRE-bla Fsk, HEK293 cAMP ctrl, TSHR ag)
Nc1ccccc1C(=O)CC(N)C(=O)O (configuration not stated)	none (no result: Tau fil binding, CRE-bla Fsk, HEK293 cAMP ctrl, TSHR ag)
CO/N=C(\C)CCN1CCc2nc(-c3ccccc3)c(-c3ccccc3)cc2C1	none (no result: Tau fil binding, CRE-bla Fsk)
O=C(CCc1ccccc1)Nc1ccc(N2CCOCC2)cc1	Tau fil binding 16µM
C/C=C/Cn1c(SCc2ccc(Cl)cc2)nc2c1c(=O)[nH]c(=O)n2C	CRE-bla Fsk 2µM, HEK293 cAMP ctrl 25.1µM, TSHR ag inconclusive
O=c1c(-c2ccc(F)c(F)c2)nc2cncnc2n1Cc1ccccc1Cl	Tau fil binding 7.9µM, ERK AVP inh inconclusive, CRE-bla Fsk inconclusive
CCOC(=O)c1cc(-c2ccc(N)cc2)sc1N	Tau fil binding 25µM, CRE-bla Fsk inconclusive
COc1cccc(-c2ccc3ncnc(NCc4cnc(C)cn4)c3c2)c1	none
Cc1cc(C)n2cc(CSc3nnc(-c4ccccc4)o3)nc2n1	CRE-bla Fsk 13µM
O=C(O)CCCn1nc(-c2ccccc2)c2ccccc21	HEK293 cAMP ctrl 0.16µM, TSHR ag inconclusive (no result: ERK AVP inh)
Cc1ccc(S(=O)(=O)Oc2ccc(N=Nc3ccc(-c4ccc(N=Nc5c(O)ccc6cc(S(=O)(=O)O)cc(S(=O)(=O)O)c56)c(C)c4)cc3C)cc2)cc1	Tau fil binding 0.01µM, ERK AVP inh 25.1µM, CRE-bla Fsk inconclusive
CC12CC[C@@H]3c4ccc(OS(=O)(=O)O)cc4CC[C@H]3C1CCC2=O (some centres not stated)	none
Cc1occc1C(=O)Nc1ccccc1C(=O)O	none
COc1ccc(-c2cc(C(=O)NCc3cccs3)no2)cc1OC	CRE-bla Fsk inconclusive
COc1ccc(CCn2c(N)c(C#N)c3nc4ccccc4nc32)cc1OC	CRE-bla Fsk 15.8µM
CN1CCN(c2ncc3ncc(=O)n(-c4ccccc4)c3n2)CC1	CRE-bla Fsk inconclusive, HEK293 cAMP ctrl inconclusive, TSHR ag inconclusive
S=c1[nH]c2ccccc2s1	none
O=C(O)CCCCCC[C@@H]1C(=O)NC(=O)N1CC[C@@H](O)C1CCCCC1	CRE-bla Fsk inconclusive, HEK293 cAMP ctrl 2µM, TSHR ag inconclusive (no result: ERK AVP inh)
COc1ccc(/C=C\C(=O)Nc2ccccc2C(=O)O)cc1OC	none
O=C(c1noc2c1CCc1ccccc1-2)N1CCCc2ccccc21	HEK293 cAMP ctrl 25µM, TSHR ag inconclusive
COC(=O)NC(CC(C)=O)c1ccc(F)cc1 (configuration not stated)	none (no result: Tau fil binding, CRE-bla Fsk)
CCCc1cc(C(=O)Nc2sc(C)c(C)c2C(=O)OCC)no1	CRE-bla Fsk 2µM
CCCCCCOC(=O)C(C#N)c1nc2ccccc2nc1N1CCCCC1 (configuration not stated)	CRE-bla Fsk inconclusive
CN(C)c1nc(OCCOC(=O)c2ccccc2)nc(N(C)C)n1	CRE-bla Fsk 5µM
COc1ccc(C(=O)Nc2ccc(-c3cn4ccsc4n3)cc2)cc1S(=O)(=O)N1CCOCC1	CRE-bla Fsk 2µM
COc1ccc(C(=O)Nc2ccc(-c3ccc(C)o3)cc2)cc1S(=O)(=O)N1CCOCC1	ERK AVP inh 2µM, CRE-bla Fsk inconclusive
CCCCC#CC1C=CC(OC(C)=O)C(COC(C)=O)O1 (configuration not stated)	none (no result: Tau fil binding, CRE-bla Fsk)
O=C(CSc1nnc(Cn2nnc3ccccc32)o1)N(Cc1ccc(F)cc1)c1ccccc1	HEK293 cAMP ctrl 16µM, TSHR ag inconclusive
C=CCc1c(C)nc(SC)nc1Nc1ccc(C(C)=O)cc1	ERK AVP inh inconclusive, CRE-bla Fsk 10µM
COc1cccc(-c2nnc(SCC(=O)OC(C)C)n2N)c1	TSHR ag 12.6µM
Cc1cc(C(=O)CSc2nc(N)cc(N)n2)c(C)n1CCc1ccc(F)cc1	ERK AVP inh 13µM, HEK293 cAMP ctrl inconclusive, TSHR ag inconclusive
CCCOc1c(OC)cccc1C1CC(=O)Nc2cc3c(cc21)OCCO3 (configuration not stated)	CRE-bla Fsk inconclusive, HEK293 cAMP ctrl 15.8µM, TSHR ag inconclusive
COc1ccc(CCNC(=O)COC(=O)c2ccco2)cc1OC	none
N[C@@H](CNO)C(=O)O	none
Cc1occc1C(=O)Nc1sc2c(c1C(N)=O)CCCCC2	CRE-bla Fsk inconclusive, HEK293 cAMP ctrl inconclusive, TSHR ag inconclusive
CCCC12CN3CC(C)(CN(C1)C31CCCCC1)C2=O	none
c1ccc2sc(SCN(C3CCCCC3)C3CCCCC3)nc2c1	none
COC(=O)c1cc2c(=O)n3ccccc3nc2n(C(C)C)c1=N	CRE-bla Fsk inconclusive
CN(c1ccc(OCc2nnc(-c3ccccc3)o2)cc1)S(=O)(=O)c1ccccc1	CRE-bla Fsk inconclusive, HEK293 cAMP ctrl 15.8µM, TSHR ag inconclusive
COc1ccc(C(=O)Nc2cccc3c2C(=O)NC3=O)cc1S(=O)(=O)N1CCOCC1	ERK AVP inh inconclusive, CRE-bla Fsk 2.51µM
N#CCCCSc1nnc(CSc2nc3ccccc3s2)n1-c1ccccc1	ERK AVP inh 25.1µM, CRE-bla Fsk inconclusive, HEK293 cAMP ctrl inconclusive, TSHR ag inconclusive
O=C1CSC(=S)N1/N=C\c1ccc(Cl)c([N+](=O)[O-])c1	Tau fil binding 4µM
Cc1cc(Br)ccc1OCC(=O)N(Cc1nc(-c2ccccc2)no1)C(C)C	CRE-bla Fsk inconclusive, HEK293 cAMP ctrl 10µM, TSHR ag inconclusive
C[N+](C)(C)/N=C\c1ccc(O)c(O)c1	none
CN(C)Cc1ccc(C(C)(C)C)cc1-c1cc(C(C)(C)C)ccc1CN(C)C	none
CCC(C)Sc1nc2c(c(=O)[nH]c(=O)n2C)n1Cc1ccccc1Cl (configuration not stated)	CRE-bla Fsk 5.01µM (no result: ERK AVP inh)
Cc1ccc(-c2noc(CN(C(=O)CCCN3C(=O)c4ccccc4C3=O)C(C)C)n2)cc1	Tau fil binding 16µM, HEK293 cAMP ctrl inconclusive, TSHR ag inconclusive
CCOC(=O)c1cnc(SCC(=O)Nc2sc(C)c(C)c2C#N)nc1N	none
CC(C)Cn1c(N)c(C(=O)COC(=O)c2cc(-c3ccco3)nc3ccccc23)c(=O)n(C)c1=O	Tau fil binding 13µM
COc1cccc2c1[C@H](CO)N1[C@H](C#N)[C@@H]3C[C@H](C(=O)O)[C@@H]([C@@H]1C2)N3C	CRE-bla Fsk inconclusive
C[C@H](OP(=O)(O)O)[C@H](N)C(=O)O	none

Source: PubChem BioAssay
